Values joined by “and” are separate entries in the source; they are usually repeats but may differ in a detail not shown here. Equal entries are not always repeated. Records with an inconclusive call do not appear. Entries that show only a call come without a potency. Active and inactive are the calls of the source. Unless noted, the call rests on the fitted dose curve.
Potency means the concentration at half of the fitted maximal effect.

A short description of one test: qHTS assay for small molecules that induce genotoxicity in human embryonic kidney cells expressing luciferase-tagged ATAD5 - cell viability (AID 651634). Further: nearly all actives have a fitted effect of over 25% in size. Particulars: HEK293T ATAD5-luc cells viability, CellTiter-Fluor, 15.5 h; series mostly up to 83.3 µM. The essentials: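 HEK293T cells carrying luciferase-tagged ATAD5, 2,000 cells/well, exposed to compound for 15.5 hr at 37C. Viability read as live-cell protease activity by CellTiter-Fluor fluorescence after 30 min at 37C.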
As to `CC1(C)S[C@@H]2[C@H](NC(=O)[C@H](N)c3ccccc3)C(=O)N2[C@H]1C(=O)O`, the Potency result was “inactive”.
On to `CN(C)CCOC(C)(c1ccccc1)c1ccccn1` (stereo not given), for which the Potency result is “inactive”.
On to `COc1ccc(OC(F)(F)F)cc1CN[C@H]1CCCN[C@H]1c1ccccc1`, for which the Potency entry was “inactive”.
The same measure, in the same setting: under `CCCCCCCCCCCCCCCC[N+](C)(C)Cc1ccccc1` stands 29.8 µM (active) and 79.4 µM (active).
Still for that read-out and setting: then `Cc1cn([C@H]2C=C[C@@H](CO)O2)c(=O)[nH]c1=O`, with “inactive”; and `Nc1ccc(O)c([N+](=O)[O-])c1`, with 53.9 µM (active); and `CC(O)(P(=O)(O)O)P(=O)(O)O`, with “inactive”.
In the case of `Cc1cc(C)nc(NS(=O)(=O)c2ccc(N)cc2)n1`, the Potency entry is “inactive”.
Same read-out and setting: then `NC1CCCCC1`, with “inactive”; and `Nc1c(N=Nc2ccc(-c3ccc(N=Nc4cc(S(=O)(=O)O)c5ccccc5c4N)cc3)cc2)cc(S(=O)(=O)O)c2ccccc12`, with 13.3 µM (active) and 27.3 µM (active); and `CCCCOC(=O)c1ccc(O)cc1`, with “inactive”.
Same read-out and setting: then `CC(C)C(=O)Nc1ccc([N+](=O)[O-])c(C(F)(F)F)c1`, with “inactive”.
Still for that read-out and setting: under `Nc1ccc([N+](=O)[O-])cc1O` stands 54.5 µM (active); under `Cc1cccc(C)c1`, “inactive”.
Turning to `CN(C)CCOC(c1ccccc1)c1ccccc1`, the Potency entry is “inactive”.
Same read-out and setting: then `CN1CCc2cccc3c2[C@H]1Cc1ccc(O)c(O)c1-3`, with “inactive”; and `Nc1c2c(nc3ccccc13)CCCC2`, with “inactive”; and `CCCCCCCCCCCC[N+](C)(C)Cc1ccccc1`, with 26.8 µM (active) and 74.5 µM (active).
Regarding `COc1ccc2c(c1)c(CC(=O)O)c(C)n2C(=O)c1ccc(Cl)cc1`, the Potency result is “inactive”.
The same measure, in the same setting: under `Oc1ccccc1` stands “inactive”; under `COc1cccc(O)c1O`, 17.9 µM (active).
On the same count and under the same terms, under `Nc1ccc(S(N)(=O)=O)cc1` stands “inactive”; under `O=C1c2c(O)cccc2Cc2cccc(O)c21`, “inactive”.
The same measure, in the same setting: under `CC(=O)Nc1c(I)c(NC(C)=O)c(I)c(C(=O)O)c1I` stands “inactive”; under `CNNCc1ccc(C(=O)NC(C)C)cc1`, “inactive”; under `O=C1O[C@H]([C@@H](O)CO)C(O)=C1O`, “inactive”.

The next test can be described thus: qHTS assay for small molecule disruptors of the mitochondrial membrane potential - cell viability (AID 720634). Further: nearly all actives have a fitted effect of over 20% in size. The conditions noted are these: HepG2 viability, ATP luminescence (CellTiter-Glo), 1 h; series mostly up to 83.2 µM. The essentials:
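HepG2 cells, 2,000 per well, attached overnight, then treated 1 hr at 37 C, 5% CO2. Viability read as ATP by CellTiter-Glo luminescence after 30 min at room temperature. Read in the same wells as the m-MPI membrane-potential dye assay.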
On the technique in general: Quantitative high-throughput screening tests each substance at several concentrations.
In the case of `CN(C)CCOC(C)(c1ccccc1)c1ccccn1` (stereo not given), the Potency result is “inactive”.
Turning to `COc1ccc(OC(F)(F)F)cc1CN[C@H]1CCCN[C@H]1c1ccccc1`, the Potency entry is “inactive”.
Still for that read-out and setting: then `CCCCCCCCCCCCCCCC[N+](C)(C)Cc1ccccc1`, with 26.6 µM (active).
Still for that read-out and setting: under `Cc1cn([C@H]2C=C[C@@H](CO)O2)c(=O)[nH]c1=O` stands “inactive”.
The same measure, in the same setting: under `Nc1ccc(O)c([N+](=O)[O-])c1` stands “inactive”; under `CC(O)(P(=O)(O)O)P(=O)(O)O`, “inactive”.
Regarding `Cc1cc(C)nc(NS(=O)(=O)c2ccc(N)cc2)n1`, the Potency result is “inactive”.
Same read-out and setting: then `CN(C)C(=S)SC(=S)N(C)C`, with “inactive”; and `NC1CCCCC1`, with “inactive”.
Same read-out and setting: then `Nc1c(N=Nc2ccc(-c3ccc(N=Nc4cc(S(=O)(=O)O)c5ccccc5c4N)cc3)cc2)cc(S(=O)(=O)O)c2ccccc12`, with “inactive”.
Still for that read-out and setting: under `CCCCOC(=O)c1ccc(O)cc1` stands “inactive”; under `CC(C)C(=O)Nc1ccc([N+](=O)[O-])c(C(F)(F)F)c1`, 12.5 µM (active) and 27.3 µM (active); under `Nc1ccc([N+](=O)[O-])cc1O`, “inactive”.
For the molecule `Cc1cccc(C)c1`, the Potency entry was “inactive”.
As to `CN(C)CCOC(c1ccccc1)c1ccccc1`, the Potency result was “inactive”.
Still for that read-out and setting: then `CN1CCc2cccc3c2[C@H]1Cc1ccc(O)c(O)c1-3`, with “inactive”; and `Nc1c2c(nc3ccccc13)CCCC2`, with “inactive”; and `CCCCCCCCCCCC[N+](C)(C)Cc1ccccc1`, with “inactive”.
Same read-out and setting: under `COc1ccc2c(c1)c(CC(=O)O)c(C)n2C(=O)c1ccc(Cl)cc1` stands “inactive”; under `Oc1ccccc1`, “inactive”; under `COc1cccc(O)c1O`, “inactive”.
The same measure, in the same setting: then `Nc1ccc(S(N)(=O)=O)cc1`, with “inactive”; and `O=C1c2c(O)cccc2Cc2cccc(O)c21`, with “inactive”; and `CC(=O)Nc1c(I)c(NC(C)=O)c(I)c(C(=O)O)c1I`, with “inactive”.
For `Cn1c(=O)c2c(ncn2C)n(C)c1=O`, the Potency entry is “inactive”.
The same measure, in the same setting: then `NC(=O)n1c(O)c(C(=O)c2cccs2)c2cc(Cl)ccc21`, with “inactive”.
On the same count and under the same terms, under `O=C1O[C@H]([C@@H](O)CO)C(O)=C1O` stands “inactive”.

A further test is described as follows: qHTS assay for small molecule disruptors of the mitochondrial membrane potential (AID 720635; active means well fitted inhibition curve with a large enough effect in the signal ratio in the repeat runs; the % refers to the signal ratio). Particulars: HepG2 mitochondrial membrane potential, Mito-MPS dye ratio; series mostly up to 83.2 µM. The essentials: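 HepG2 cells exposed to compound 1 hr at 37C, then Mito-MPS dye 30 min. Ratio read of aggregate (540/590 nm) versus monomer (490/535 nm) fluorescence.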
Take `CCCCCCCCCCCCCCCC[N+](C)(C)Cc1ccccc1`: the Potency was 4.22 µM (active) and 10 µM (active) and 13.9 µM (active).
On the same count and under the same terms, then `Cc1cn([C@H]2C=C[C@@H](CO)O2)c(=O)[nH]c1=O`, with “inactive”.
The same measure, in the same setting: then `Nc1ccc(O)c([N+](=O)[O-])c1`, with 3.03 µM (active); and `CC(O)(P(=O)(O)O)P(=O)(O)O`, with “inactive”.
The same measure, in the same setting: then `Cc1cc(C)nc(NS(=O)(=O)c2ccc(N)cc2)n1`, with “inactive”; and `CN(C)C(=S)SC(=S)N(C)C`, with 2.98 µM (active) and 28 µM (active) and 61.1 µM (active).
Regarding `NC1CCCCC1`, the Potency result is “inactive”.
On the same count and under the same terms, under `Nc1c(N=Nc2ccc(-c3ccc(N=Nc4cc(S(=O)(=O)O)c5ccccc5c4N)cc3)cc2)cc(S(=O)(=O)O)c2ccccc12` stands 17.2 µM (active); under `CCCCOC(=O)c1ccc(O)cc1`, 23.7 µM (active) and 9.81 µM (active) and 19.3 µM (active).
`CC(C)C(=O)Nc1ccc([N+](=O)[O-])c(C(F)(F)F)c1`: the Potency is 13.3 µM (active) and 6.29 µM (active) and 9.69 µM (active).
Still for that read-out and setting: under `Nc1ccc([N+](=O)[O-])cc1O` stands 17.2 µM (active); under `Cc1cccc(C)c1`, “inactive”.
Same read-out and setting: under `CN(C)CCOC(c1ccccc1)c1ccccc1` stands “inactive”.
`CN1CCc2cccc3c2[C@H]1Cc1ccc(O)c(O)c1-3`: the Potency entry is “inactive”.
In the case of `Nc1c2c(nc3ccccc13)CCCC2`, the Potency entry is “inactive”.
Still for that read-out and setting: under `CCCCCCCCCCCC[N+](C)(C)Cc1ccccc1` stands 8.41 µM (active) and 19 µM (active) and 21 µM (active); under `Oc1ccccc1`, “inactive”; under `Nc1ccc(S(N)(=O)=O)cc1`, “inactive”.
With `CC(=O)Nc1c(I)c(NC(C)=O)c(I)c(C(=O)O)c1I`, the Potency result is “inactive”.
Same read-out and setting: under `Cn1c(=O)c2c(ncn2C)n(C)c1=O` stands “inactive”.
Still for that read-out and setting: then `NC(=O)n1c(O)c(C(=O)c2cccs2)c2cc(Cl)ccc21`, with 11.9 µM (active); and `O=C1O[C@H]([C@@H](O)CO)C(O)=C1O`, with “inactive”.

These data come from PubChem BioAssay (Tox21).
